In the supplement of paper PMC3334620:
Whole data set: some 33,000 sequences, median “E-score (-0.5 to 0.5)” near -0.054, cut for the highest 2% near 0.39. Many of the other results were omitted from the sample, so the highest values are more common in it than they were.

Each sequence was assayed against Ylr278c (UniProt Q05854) (assay: PBM E-score (8-mer binding enrichment) (E-score (-0.5 to 0.5)); higher = stronger / more preferred TF binding). Conditions: protein concentration: 200 nM; construct: GST-DNA-binding domain.
How it was run: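 Full-length yeast transcription factors or their DNA-binding domains, GST-tagged and expressed with PURExpress, were applied at about 100-200 nM to universal all-10-mer Agilent arrays. These arrays had been made double-stranded by primer extension on fresh or once-stripped slides. Detection used fluorescent anti-GST, normalisation used masliner, and E-scores for ungapped eight-base words pooled with reverse complements came from the Universal PBM Analysis Suite.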

UniProt Q05854, sequence (Q05854 whole entry, the tested form may be a part): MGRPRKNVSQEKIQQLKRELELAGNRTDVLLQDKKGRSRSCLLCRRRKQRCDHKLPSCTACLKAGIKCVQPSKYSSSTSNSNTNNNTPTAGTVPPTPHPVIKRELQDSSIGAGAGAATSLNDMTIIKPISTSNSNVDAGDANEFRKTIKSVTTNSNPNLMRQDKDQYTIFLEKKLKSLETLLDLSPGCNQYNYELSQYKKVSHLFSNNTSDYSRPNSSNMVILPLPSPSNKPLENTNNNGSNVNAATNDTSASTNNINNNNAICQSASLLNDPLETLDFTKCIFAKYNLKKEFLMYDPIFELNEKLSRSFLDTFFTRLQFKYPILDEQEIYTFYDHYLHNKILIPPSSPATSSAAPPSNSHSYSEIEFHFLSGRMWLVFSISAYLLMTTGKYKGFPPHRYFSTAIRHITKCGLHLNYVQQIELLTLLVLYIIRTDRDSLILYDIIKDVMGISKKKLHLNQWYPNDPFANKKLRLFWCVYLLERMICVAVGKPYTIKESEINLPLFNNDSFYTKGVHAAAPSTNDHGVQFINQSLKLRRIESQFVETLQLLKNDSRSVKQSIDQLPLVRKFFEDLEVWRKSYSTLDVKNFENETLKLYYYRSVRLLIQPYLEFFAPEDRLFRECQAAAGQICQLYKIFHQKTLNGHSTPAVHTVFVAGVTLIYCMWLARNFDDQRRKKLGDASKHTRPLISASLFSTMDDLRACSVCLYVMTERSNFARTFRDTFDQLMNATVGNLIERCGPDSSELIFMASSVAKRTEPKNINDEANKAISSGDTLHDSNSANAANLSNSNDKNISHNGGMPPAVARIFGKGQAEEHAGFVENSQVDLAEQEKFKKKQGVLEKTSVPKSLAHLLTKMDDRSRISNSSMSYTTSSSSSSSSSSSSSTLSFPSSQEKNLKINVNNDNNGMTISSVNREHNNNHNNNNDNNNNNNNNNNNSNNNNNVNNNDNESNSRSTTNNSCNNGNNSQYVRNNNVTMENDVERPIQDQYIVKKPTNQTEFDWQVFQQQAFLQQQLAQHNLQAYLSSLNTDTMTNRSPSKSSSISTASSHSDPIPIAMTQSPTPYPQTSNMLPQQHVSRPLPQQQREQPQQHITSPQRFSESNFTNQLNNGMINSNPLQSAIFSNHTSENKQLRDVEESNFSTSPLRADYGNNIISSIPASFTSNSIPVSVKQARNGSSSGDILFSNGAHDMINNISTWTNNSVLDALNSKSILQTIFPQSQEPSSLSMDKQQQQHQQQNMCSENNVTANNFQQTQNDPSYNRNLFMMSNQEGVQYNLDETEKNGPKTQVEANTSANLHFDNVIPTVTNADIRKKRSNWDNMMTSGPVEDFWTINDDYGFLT

Sequence | PBM E-score
CAGCCGGA | 0.434
CGGATTCC | 0.427
CAACTGCC | -0.00091
GTTTCCGA | 0.369
AAGGTCAA | -0.195
GGTTCCGA | 0.384
GTAGGGCA | -0.038
CGGACGGA | 0.397
CCCTCCGC | 0.259
GGTCTTAC | -0.0198
CCGGCCGC | 0.327
CAGCCACC | 0.0671
CTATCGGA | 0.444
AACTATCC | 0.0243
GTCGTCGA | -0.121
GCCTTTAC | -0.0652
CAATCCCG | 0.368
CACCGGAC | 0.439
CTCCCCGA | 0.268
ATGACGAG | -0.153
GGAGACTA | 0.0463
ATATCCGG | 0.413
ATAACCTA | -0.148
ACGCGGAT | 0.23
AAATCTGA | -0.0879

Sequence | PBM E-score
GCCGGCGA | 0.385
TCGCCAGA | -0.26
GCCCTTCC | -0.0379
TGGTTCAA | -0.118
CCACCGGC | 0.295
ATTCCAAG | -0.077
AAACCCCC | -0.0651
AAACTTGC | -0.0141
AGGAAGTC | -0.156
CGCCGATC | 0.377
GATTGCAC | 0.0435
CATCCGGA | 0.436
CACCGGCC | 0.273
AGGCTCCG | 0.39
ATATCCGA | 0.387
AGGACATA | -0.278
CACTAAAG | -0.169
ACCCCGGT | 0.385
ATGGAGTG | -0.0888
TCTCCAAA | -0.126
AGGAAATA | 0.0859
CTTCGGCC | 0.154
ATCCCCTG | -0.16
GCTATAGA | -0.234
ATAGATGG | -0.132

Sequence | PBM E-score
CACCAAAC | -0.119
TGTCCGAA | 0.407
AGGGGTGC | -0.114
GAGGTGAA | -0.0886
GCCAGTTA | -0.0644
ACTACTTA | -0.0798
CACGCGAC | -0.0553
GGCCGGAC | 0.419
CCCCGGCG | 0.348
CCACCGAC | 0.0976
CCCGGATA | 0.351
CACGGATC | 0.242
AAGGAGAA | -0.0157
GACTGCGA | 0.0431
ATCGGAAA | 0.416
CATGGCAC | 0.133
ATGTTCCA | -0.162
ACGTCGGA | 0.385
TGGACTAA | -0.188
CCTTCTGC | -0.136
AGGACCGC | 0.227
GCGGAGCA | 0.376
TCCGAACA | 0.429
TTCGAAAA | 0.0013
TCACTCCA | -0.0238

Sequence | PBM E-score
CACCGGTC | 0.183
CCAGATGG | -0.0985
AGTGAGGA | -0.255
AATCCGGG | 0.417
ACCCTTCG | 0.0769
ATGGGAGA | -0.309
ATTCCCGG | 0.411
CCAGTCCC | -0.0319
ATCCCGCC | 0.297
ACCAAGAG | -0.29
TCACGGAA | 0.324
TAGGTAAA | -0.0912
AGGCATTA | -0.134
TACCGGGA | 0.381
AGTTCCGA | 0.43
GATCCGGC | 0.407
CCACTCCC | 0.0826
AGCTCCAC | -0.0221
CGGTCAGA | 0.0192
GCGACGGA | 0.313
ATGGATCG | 0.166
CGCGTCCA | 0.0142
ATCTAGTC | 0.0095
CTTTCCGA | 0.354
ATTGAACC | -0.0437

Sequence | PBM E-score
CCCGAAAA | 0.294
ACCGATCG | 0.26
AGACTCCC | -0.167
GCCCGGCC | 0.32
CGCTCCGC | 0.317
CGGGGGAA | 0.255
CCGGACGC | 0.364
AGCTCCCG | 0.0891
GTGTCGTA | -0.209
CACGTCAC | -0.147
AGCCCGAC | 0.152
CCAATGTC | -0.156
AATCCGAA | 0.39
ACCCCCGC | 0.266
GTACTTTA | -0.191
GTAGCGAC | -0.186
CCCCGCAG | 0.302
CGGATTCA | 0.161
CCTTCGGC | 0.112
CGCCGCAG | 0.264
AAATCCCG | 0.426
AATCCCCC | 0.0792
CACGCGGA | 0.379
AGCGGACC | 0.252
CGACTATA | -0.0135

Sequence | PBM E-score
CGACCGAA | 0.148
AGCGCCAT | -0.199
AATCCCCA | -0.0702
GACCGGTA | 0.0914
ATATTCCG | 0.43
AACGCCGC | 0.339
GACCTAAC | 0.0677
CAGGCCGG | 0.176
CTCCGCAC | 0.41
GCCGGCAA | 0.391
GGAGGTTA | 0.101
CTTCCGTA | 0.215
CAGGTCCG | 0.353
ACATATCA | -0.0989
CGAAAGTA | 0.00237
AATCCGTC | 0.297
GCATCGGA | 0.437
ATCTCTGG | -0.239
CGTCTATC | 0.0841
AGGGATTA | -0.223
CTCCTATC | -0.0262
AGGAGTAC | -0.136
AGAGATGC | -0.0846
GATTCCGA | 0.413
GAGTCCGA | 0.392

Sequence | PBM E-score
CAGGAGCG | -0.00543
ATGTCCGA | 0.455
TAGGAGCA | -0.184
CCGTTGTC | 0.233
ATCAGGAA | -0.0943
CTTCGGGC | 0.0457
ATGCAAGA | -0.214
AGTAAGTG | -0.128
AGTCGGAC | 0.366
AGTCGGGG | 0.282
CCGGAATC | 0.435
CGGAAAAA | 0.446
AAGATGGT | -0.0478
GGAGCAGA | 0.109
GGGGTCAC | -0.0137
AAGTCCAG | -0.0689
ACTGCTAA | -0.185
CAGTGTTC | -0.0124
CAACCGGA | 0.414
GACGCGGC | 0.079
GTCGGAAA | 0.424
GACCCAGC | -0.272
CGCGGAGA | 0.428
CAATCCGC | 0.197
AATTAGCC | 0.0197

Sequence | PBM E-score
GCCCCGGC | 0.259
TAGGGACA | -0.0143
TCATTCAA | -0.146
GCCTCATA | -0.00634
CCCCGGCA | 0.318
AAAATGGT | 0.184
GTGGAGTA | -0.135
TACGGACA | 0.257
ACCGGCCA | 0.169
ACCGAACA | 0.0403
AGGACTTA | -0.0757
AATATTGT | 0.0529
TACGCGAA | -0.0238
ATACGATA | -0.118
AGCCGGTG | 0.246
AGTGTTAT | -0.0541
AGGCCGTA | 0.0868
ACGCTACT | 0.0556
GGACGGAA | 0.337
ATTTCATC | 0.166
CTGAGGCC | 0.115
ACTCGGAC | 0.383
AACACCGG | 0.411
GGGGCGTA | 0.0266
ACACATCA | 0.0404

Sequence | PBM E-score
GAGGCCGA | 0.217
CCGTTGAC | 0.0534
AAGCATAT | -0.014
CGGAATAC | 0.423
CGGAGCAA | 0.456
AACCCGGT | 0.304
GCTACCCA | -0.196
ACCGGAAT | 0.389
CGGCCACG | -0.0321
CGTATCCC | 0.048
ACGACGGA | 0.301
AGCGCTCC | 0.0243
ATGTCGGC | 0.0736
ACGGAAAA | 0.346
CGGAGGTA | 0.426
GAATCCGC | 0.259
AACCGATA | 0.0662
TTCAGGAA | -0.0794
CGTCGGAC | 0.397
ACTTCAGA | -0.0177
CGGGCTGC | 0.118
AATCGGAT | 0.384
CCCTCGGA | 0.394
ATCCCGGA | 0.44
CGCCTCGC | 0.0203

Sequence | PBM E-score
CTCTCGAA | -0.33
ATTCCAGA | 0.0166
CGAGACCG | 0.233
TCTCCGAA | 0.455
ATGTCTAC | -0.1
GAGTCCGC | 0.363
AATCGGCC | 0.24
AGGGCGGA | 0.385
ACTCAAAG | -0.129
TAAGGGCA | -0.144
CCGGCGAA | 0.404
ACATCGGA | 0.377
ACATTCCG | 0.332
CGAAGGCA | -0.0856
AGCAGACG | -0.00216
ACGGATTC | 0.246
CTGATTTC | -0.0243
AAACGCCA | 0.0115
GTCCGAAC | 0.401
AGCTCCGA | 0.47
CTGCGGAA | 0.214
CGGAGTCA | 0.457
ACGTCCGC | 0.299
GTCCGCGA | 0.313
ATCCGTGA | 0.244

Sequence | PBM E-score
CTCCTTTA | -0.132
ATCTCGGA | 0.406
CGGGATTA | 0.406
CTCCGCAG | 0.418
CTTATCTA | -0.0407
ACTCTAAT | -0.121
AACTCTTC | -0.204
ACGGACTC | 0.304
GCATACCC | -0.0377
AGTCAGTA | 0.00611
CCGGAGAA | 0.489
AACTCCTG | 0.152
CCCGAAGA | 0.156
GCCCATAC | -0.275
ACGCAAAG | -0.0959
ATCCCCCG | 0.3
CATCCACG | -0.153
AGTGAGCC | -0.162
ACGGAACC | 0.213
CCGGATCC | 0.42
CCACGGAA | 0.34
CGCTCCGA | 0.432
CAAGTCCA | -0.118
AATGTCCA | -0.115
CCGACGCG | 0.394

Sequence | PBM E-score
AGGCGGAC | 0.386
ATCTCCGG | 0.493
AACGGAGT | 0.448
AGTGGGAG | -0.221
CAACTCCG | 0.486
AGGAGCAC | -0.0853
GGGGAGTA | 0.0376
GTATTGTA | 0.0802
CAACCGGG | 0.215
CAACTCTC | -0.0583
ATTCTAGA | -0.171
AGCGGAAG | 0.305
CGCCTAAA | -0.186
AGCTACCC | -0.243
AAACCCGC | 0.287
GGCGGAAC | 0.349
ACTTCAAC | -0.0372
CATAGCCA | -0.115
CTACGGAG | 0.398
ACCCCGAA | 0.392
GCGCAGTA | 0.0804
AACGCGGC | 0.183
ACTATTGC | 0.0531
ATTGTCCC | 0.0603
CTCTTTTC | -0.0672

Sequence | PBM E-score
TAGCCGCA | 0.041
CAAACTCA | -0.0703
CGGAATAA | 0.433
CTCGGTGC | 0.0178
AATGCCGG | 0.421
ATACTCCA | -0.0317
GACTCCTC | -0.135
GGCATCTA | -0.0448
AAACCGGT | 0.204
ACTTGACG | -0.135
CTCCCGGC | 0.356
GGGGGCCA | -0.0264
AGTCCGGG | 0.44
ATAGCTCG | -0.0396
TCCGGCAA | 0.431
CAGAGAAG | -0.15
ATTTTCCA | 0.0304
CATCCGCC | 0.309
CTCTCGGC | 0.181
AGCCGGGC | 0.167
GAGGGAGA | -0.145
ATAAGTAA | 0.0323
ACCATAGA | 0.00619
ATCGGACC | 0.412
GATCCGAC | 0.285

Sequence | PBM E-score
CATCCCAC | -0.135
CAGTGATC | -0.0716
CCGGACTC | 0.43
CTCCGTAC | 0.358
CTGGAAAA | -0.00229
GAGCCTAC | 0.0364
CTACTTTC | -0.0554
AAGCGTCT | -0.176
ATCGGGGC | 0.296
ACTCCCCG | 0.338
ACCGCTAG | -0.19
GGTTTCAC | 0.0826
GTGTCGGA | 0.417
CCCCGGAG | 0.48
CTCATGGC | -0.0203
CATGCTCA | -0.115
CGTCCGAG | 0.296
ACGAAAGA | -0.0168
CGTTCGGA | 0.41
